Assay results from PubChem BioAssay AID1159580 (chemical genetic matrix, 2015).
Several values for one entry are separate records, joined by “and”; a condition that tells them apart may be missing. Equal values may be shown once. Out of some 5,500 compounds screened, about 2,000 (36%) were called active. Inconclusive results (about 18%) are left out. Cut-off read from the data, not from the text of the source: active = normalized growth mostly below about 0.91 (no sharp cut-off); inconclusive = no clear call, values can overlap the other calls; inactive = mostly above about 0.92. The list shows a part of the results.

Test: chemical genetic growth profiling, strain panel (AID 1159580);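 note: tested at 20 µM; growth read once vehicle control cultures reached saturation at 30 °C; 1 = growth at the plate median or of vehicle wells; lower values mean less growth of the strain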
Conditions: S. cerevisiae deletion strains, growth OD

Measured: normalized growth

COc1cc(C(=O)NCc2ccc(OCCN(C)C)cc2)cc(OC)c1OC
inactive: locus YAL013W, strain DEP1, hits give low values 1 | locus YAL021C, strain ccr4, hits give low values 0.993 | locus YAL026C, strain drs2, hits give low values 0.998 | locus YAL030W, strain snc1, hits give low values 1 | locus YBL061C, strain skt5, hits give low values 0.981 | locus YBR009C, strain hhf1, hits give low values 1 | locus YBR021W, strain FUR4, hits give low values 1.03 | locus YBR023C, strain chs3, hits give low values 0.985 | locus YBR171W, strain sec66, hits give low values 0.999 | locus YBR229C, strain ROT2, hits give low values 0.951 | locus YBR231C, strain swc5, hits give low values 0.99 | locus YBR279W, strain paf1, hits give low values 1 | locus YCL011C, strain gbp2, hits give low values 1.01 | locus YCL016C, strain dcc1, hits give low values 0.98 | locus YCL029C, strain bik1, hits give low values 0.977 | locus YCL061C, strain MRC1, hits give low values 1 | locus YCL069W, strain vba3, hits give low values 0.995 | locus YCR088W, strain abp1, hits give low values 0.99 | locus YDL005C, strain med2, hits give low values 1.01 | locus YDL035C, strain GPR1, hits give low values 1.01 | locus YDL040C, strain nat1, hits give low values 1.02 | locus YDL074C, strain BRE1, hits give low values 0.951 | locus YDL101C, strain DUN1, hits give low values 0.973 | locus YDL134C, strain PPH21, hits give low values 0.996 | locus YDL185W, strain tfp1, hits give low values 0.979 | locus YDL192W, strain arf1, hits give low values 0.982 | locus YDR001C, strain nth1, hits give low values 1 | locus YDR069C, strain doa4, hits give low values 1 | locus YDR101C, strain arx1, hits give low values 0.93 | locus YDR137W, strain rgp1, hits give low values 1.01 | locus YDR150W, strain NUM1, hits give low values 0.974 | locus YDR159W, strain sac3, hits give low values 0.953 | locus YDR162C, strain NBP2, hits give low values 1.01 | locus YDR195W, strain ref2 0.997 | locus YDR297W, strain sur2, hits give low values 0.981 | locus YDR318W, strain mcm21, hits give low values 0.992 | locus YDR334W, strain swr1, hits give low values 0.99 | locus YDR335W, strain msn5, hits give low values 0.982 | locus YDR388W, hits give low values 0.988 | locus YDR392W, strain spt3, hits give low values 0.833 | locus YDR502C, strain sam2, hits give low values 0.985 | locus YEL003W, strain gim4, hits give low values 1 | locus YEL037C, strain rad23, hits give low values 0.988 | locus YEL061C, strain CIN8 (second series), hits give low values 0.978 | locus YEL061C, strain CIN8, hits give low values 0.978 | locus YER015W, strain faa2, hits give low values 0.991 | locus YER016W, strain bim1, hits give low values 0.994 | locus YER110C, hits give low values 0.984 | locus YER111C, strain swi4, hits give low values 0.982 | locus YER155C, strain BEM2 (second series), hits give low values 0.988 | locus YER155C, strain BEM2, hits give low values 0.996 | locus YER167W, strain BCK2, hits give low values 0.997 | locus YFR010W, strain ubp6, hits give low values 1 | locus YGL078C, strain dbp3, hits give low values 0.981 | locus YGL086W, strain mad1, hits give low values 0.966 | locus YGL167C, strain pmr1, hits give low values 1 | locus YGL173C, strain kem1, hits give low values 1 | locus YGL227W, strain vid30, hits give low values 1.01 | locus YGL240W, strain doc1, hits give low values 0.984 | locus YGL248W, strain PDE1, hits give low values 0.975 | locus YGL253W, strain hxk2, hits give low values 0.993 | locus YGR078C, strain PAC10, hits give low values 0.963 | locus YGR135W, strain pre9, hits give low values 1.06 | locus YGR229C, strain SMI1, hits give low values 1.02 | locus YGR252W, strain gcn5, hits give low values 1.03 | locus YHR013C, strain ard1, hits give low values 0.949 | locus YHR027C, strain rpn1, hits give low values 0.979 | locus YHR030C, strain SLT2, hits give low values 0.985 and 0.966 | locus YHR079C, strain IRE1 (second series), hits give low values 0.976 | locus YHR079C, strain IRE1, hits give low values 0.976 | locus YHR094C, strain hxt1, hits give low values 0.979 | locus YHR129C, strain ARP1, hits give low values 0.995 | locus YHR142W, strain chs7, hits give low values 0.982 | locus YHR200W, strain rpn10, hits give low values 0.983 | locus YIL066C, strain RNR3, hits give low values 0.963 | locus YIL073C, strain SPO22, hits give low values 1.04 | locus YIL125W, strain kgd1, hits give low values 0.976 | locus YIR030C, strain dcg1, hits give low values 0.989 | locus YJL092W, strain hpr5, hits give low values 0.997 | locus YJL095W, strain BCK1 (second series), hits give low values 0.988 | locus YJL095W, strain BCK1, hits give low values 0.991 and 0.995 | locus YJL115W, strain asf1, hits give low values 0.993 | locus YJL129C, strain trk1, hits give low values 0.981 | locus YJL134W, strain LCB3, hits give low values 0.993 | locus YJL154C, strain vps35, hits give low values 1.02 | locus YJL164C, strain tpk1, hits give low values 1 | locus YJL166W, strain qcr8, hits give low values 0.988 | locus YJL168C, strain set2, hits give low values 0.979 | locus YJL187C, strain SWE1 (second series), hits give low values 0.953
